In PubChem BioAssay:
The source made the active and inactive calls. Unless noted, the rule behind the calls is not given here.

Columns and labels:
[1] = tested on: XIP peptide (Xip251-270) binding; test: XIP fragment 251-270 binding compounds – biochemical, small-molecule microarray, fluorescence 635/667 nm, 0.1 µg/mL protein, primary screen (AID 1182); settings: fluorescent protein binding, 635 nm, higher = more signal, called active from +8 up or from −8 down
XIP peptide (Xip251-270) = test: compounds binding XIP fragment 251-270 – biochemical, small-molecule microarray, fluorescence 635/667 nm, 0.5 µg/mL protein, primary screen (AID 1183); settings: fluorescence 635 nm, higher = more signal
[2] = blood-stage malaria parasite viability loss – strain 3D7, DAPI fluorescence, 100 nL, primary screen (AID 1184);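 note: parasites grown inside human red blood cells in medium with human serum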; settings: P. falciparum 3D7 growth, 3 d, higher = more signal
[3] = target: Homeobox protein Hox-A13 (Mus musculus) (UniProt Q62424); test: disruptors of Hoxa13 oligonucleotide interaction – biochemical, fluorescence polarization, labeled oligonucleotide, primary screen (AID 1185); settings: Hoxa13:DNA binding, 15 min, higher = more signal, called active from +8 up or from −8 down
[4] = blockers of DNA damage checkpoint Chk1 activation – imaging, HeLa, hydroxyurea, phospho-Chk1 antibody, percent positive cells, primary screen (AID 1186); settings: hydroxyurea-induced phospho-Chk1 immunofluorescence imaging, higher = more signal
[5] = blockers of DNA damage checkpoint Chk1 activation – imaging, HeLa, hydroxyurea, phospho-Chk1 nuclear intensity, primary screen (AID 1187); settings: hydroxyurea-induced phospho-Chk1 immunofluorescence imaging, higher = more signal

Sequence of Homeobox protein Hox-A13 (Mus musculus) (Q62424 whole entry, looked up): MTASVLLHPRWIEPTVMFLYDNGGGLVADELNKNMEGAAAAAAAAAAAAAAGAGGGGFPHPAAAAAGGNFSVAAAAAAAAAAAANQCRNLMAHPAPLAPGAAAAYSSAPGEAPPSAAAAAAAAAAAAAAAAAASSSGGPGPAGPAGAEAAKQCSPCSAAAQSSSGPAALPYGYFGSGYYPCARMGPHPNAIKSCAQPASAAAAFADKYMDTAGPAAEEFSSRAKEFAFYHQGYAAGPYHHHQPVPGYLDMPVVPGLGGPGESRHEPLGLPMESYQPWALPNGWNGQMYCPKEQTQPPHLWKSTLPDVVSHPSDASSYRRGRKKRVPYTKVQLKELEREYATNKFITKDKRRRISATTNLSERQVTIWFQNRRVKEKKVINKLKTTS

SMILES	composite z-score [1]	composite z-score (XIP peptide (Xip251-270))	z-score [2]	z-score [3]	z-score [4]	z-score [5]
C[C@]1(C(=O)O)c2ccccc2C(=O)N(Cc2ccc(OC(F)(F)F)cc2)[C@H]1c1ccc(CO)cc1	-0.336 (inactive)	-1.05	0.465	-4.09 (inactive)	-0.159 (inactive)	-0.344 (inactive)
C=C(COC)/C(=C/C[C@@H](OC(C)=O)c1ccc(CO)o1)c1cc(C(=O)OC)ccc1OC	0.824 (inactive)	0.147	0.0394	-4.84 (inactive)	-1.06 (inactive)	-1.26 (inactive)
COC(=O)C1N=C(c2ccc(OCCCO)cc2)N(c2ccccc2)O1 (stereo not given)	2.4 (inactive)	0.864	0.704	-3.85 (inactive)	-0.729 (inactive)	-0.63 (inactive)
CC(=O)n1cc(C(O)C2C=CC3C(=O)N(c4ccccc4)C(=O)C3N2Nc2ccc(C(C)C)cc2)c2ccccc21 (stereo not given)	0.18 (inactive)	0.755	-0.15	-2.7 (inactive)	0.417 (inactive)	0.2 (inactive)
NCCCCCNC(=O)[C@@H]1C[C@@H]2C(=O)N3CCC[C@H]3C(=O)N2[C@@H]1c1ccc(O)cc1	0.0353 (inactive)	0.0129	0.0766	-1.74 (inactive)	0.299 (inactive)	0.235 (inactive)
COC(=O)C(CC#Cc1ccc2c(c1)[C@]1(C(=O)N2)[C@H](C(=O)Nc2nc3ccccc3s2)[C@H]2C(=O)O[C@H](c3ccccc3)[C@H](c3ccccc3)N2[C@@H]1c1ccc(OCCO)cc1)C(=O)OC	3.13 (inactive)	0.771	-2.1	0.713 (inactive)	0.0974 (inactive)	0.531 (inactive)
O=C(O)[C@@H]1C[C@@H]2C(=O)N3CCC[C@H]3C(=O)N2[C@@H]1c1cccc(OCCO)c1	2 (inactive)	0.932	-0.382	-2.19 (inactive)	0.299 (inactive)	-0.0384 (inactive)
COc1ccc(C(=O)Nc2cccc(CN3C(=O)[C@]4(O[C@H](CCn5cc([C@H](O)c6ccccc6)nn5)[C@@H]([Si](C)(C)c5ccc(OC)cc5)[C@@H]4C)c4ccccc43)c2)cc1	0.0632 (inactive)	0.497	-2.76	2 (inactive)	-0.161 (inactive)	-0.0692 (inactive)
C=CCN1C(=O)[C@]2(O[C@H](CCO)[C@@H]([Si](C)(C)c3ccc(OC)cc3)[C@@H]2C)c2cc(N3C(=O)COc4ccccc43)ccc21	0.879 (inactive)	0.677	-2.85	-3.34 (inactive)	-1.42 (inactive)	-1.34 (inactive)
C=C(COC)C(=O)CC[C@@H](OC(=O)c1cccnc1)c1ccccc1OCCO	-0.288 (inactive)	-0.576	-3.07	-4.3 (inactive)	0.329 (inactive)	0.162 (inactive)
CN(C)CCCCNC(=O)[C@H]1C[C@H]2C(=O)N[C@@H](CCCC[N+](C)(C)C)C(=O)N2[C@H]1c1ccc(O)cc1	-0.0941 (inactive)	0.674	-0.449	-3.64 (inactive)	-1.31 (inactive)	-0.989 (inactive)
CN1C(=O)C2C(C1=O)C1C=C(CCCO)C2C(C2CC2)N1Cc1cc2c(cc1Br)OCO2 (stereo not given)	1.34 (inactive)	0.891	-1.2	-7.89 (inactive)	0.498 (inactive)	0.27 (inactive)
COc1ccc(CCNC(=O)[C@@]2(Cc3ccccc3I)c3ccccc3C(=O)N(Cc3ccccc3Cl)[C@H]2c2ccc(CO)cc2)cc1	0.71 (inactive)	0.765	-1.23	-3.36 (inactive)	0.207 (inactive)	-0.304 (inactive)
Cc1ccccc1C(O)C1C=CC2C(=O)NC(=O)C2N1Nc1ccc(Cl)cc1Cl (stereo not given)	3.24 (inactive)	0.693	0.254	-5.08 (inactive)	0.165 (inactive)	-0.016 (inactive)
COCCOC(=O)N1C(=O)[C@@]2(c3cc(C#Cc4ccc(OC)cc4)ccc31)[C@H](c1ccc(OCCO)cc1)N1[C@H](c3ccccc3)[C@H](c3ccccc3)OC(=O)[C@H]1[C@@H]2C(=O)Nc1nc2ccccc2s1	0.968 (inactive)	0.414	-0.817	1.31 (inactive)	-0.007 (inactive)	0.254 (inactive)
CCN(CC)c1ccc(N2CC=CC34O[C@@H]5C=CCCOC(=O)C5[C@H]3C(=O)N(CCO)[C@@H]4C2=O)cc1 (stereo not given in full)	-0.828 (inactive)	-0.72	0.0497	-5.85 (inactive)	-0.516 (inactive)	-0.584 (inactive)
CO[C@H]1O[C@H](CO)[C@@H](OC(=O)c2ccc(Br)cc2)[C@@H]2OC(=O)[C@H](Cc3ccccc3)C/C=C/C[C@@H](Cc3ccccc3)C(=O)O[C@@H]12	-0.161 (inactive)	0.629	-0.949	-5.27 (inactive)	-0.708 (inactive)	-1.06 (inactive)
[N-]=[N+]=NCc1ccccc1[C@@H]1OC(c2ccc(OCCCO)cc2)=N[C@]1(Cc1ccccc1N=[N+]=[N-])C(=O)NCCN1CCOCC1	0.24 (inactive)	0.878	-2.45	-4.64 (inactive)	-0.276 (inactive)	-0.22 (inactive)

SMILES	composite z-score [1]	composite z-score (XIP peptide (Xip251-270))	z-score [2]	z-score [3]	z-score [4]	z-score [5]
C=C(/C(=C/C[C@@H](OC(C)=O)c1ccc(CO)o1)c1cc(C(=O)OC)ccc1OC)C(C)C	0.698 (inactive)	0.135	-0.485	-4.95 (inactive)	0.623 (inactive)	0.273 (inactive)
CCOC(=O)C=Cc1ccccc1O	1.39 (inactive)	0.322	-1.39	-0.772 (inactive)	-0.312 (inactive)	-0.678 (inactive)
CN1C(=O)C2C=CC(C(O)c3ccc(F)cc3)N(NC(=O)OC(C)(C)C)C2C1=O (stereo not given)	-0.0758 (inactive)	0.258	-0.383	-2.11 (inactive)	0.058 (inactive)	-0.173 (inactive)
CC1CC/C=C\[C@H]2OC34C=CCN(C(C)(C)C)C(=O)[C@H]3N(C(CO)C(C)C)C(=O)[C@@H]4C2C(=O)O1 (stereo not given in full)	1.27 (inactive)	-0.142	-0.459	-5.73 (inactive)	0.015 (inactive)	0.277 (inactive)
CCCNC(=O)[C@@]1(Sc2ccc(C)cc2)CC(=O)N(C2CCCCC2)[C@@H]1c1ccc(CO)cc1I	0.398 (inactive)	0.372	-0.688	-4.72 (inactive)	0.493 (inactive)	0.252 (inactive)
[N-]=[N+]=NCc1ccccc1[C@H]1OC(c2ccc(OCCCO)cc2)=N[C@@]1(CCS(=O)(=O)c1ccccc1)C(=O)NCc1ccccc1	-0.165 (inactive)	0.68	-2.28	-0.495 (inactive)	-0.189 (inactive)	0.283 (inactive)
COCCCNC(=O)[C@@]1(c2ccc([N+](=O)[O-])cc2)CC(=O)N(CC23CC4CC(CC(C4)C2)C3)[C@@H]1c1ccc(CO)cc1I	1.15 (inactive)	0.383	-1.13	-4.38 (inactive)	0.568 (inactive)	0.885 (inactive)
COC(=O)[C@@]1(Cc2ccccc2CN=[N+]=[N-])N=C(c2ccc(OCCCO)cc2)O[C@H]1c1ccccc1	2.54 (inactive)	0.766	-2.34	-4.51 (inactive)	0.022 (inactive)	0.55 (inactive)
O=C1C[C@@](C(=O)NCC(F)(F)F)(c2ccc([N+](=O)[O-])cc2)[C@@H](c2ccc(CO)cc2)N1CC12CC3CC(CC(C3)C1)C2	1.13 (inactive)	0.709	-1.43	-4.42 (inactive)	-0.123 (inactive)	-0.661 (inactive)
[N-]=[N+]=NCc1ccccc1[C@@H]1OC(c2ccc(OCCCO)cc2)=N[C@]1(Cc1ccccc1)C(=O)NCCN1CCOCC1	-0.256 (inactive)	0.77	-2.2	-1.66 (inactive)	-0.294 (inactive)	-0.108 (inactive)
O=C1C[C@@](C(=O)NCc2ccccc2)(c2ccc([N+](=O)[O-])cc2)[C@@H](c2ccc(CO)cc2I)N1CC12CC3CC(CC(C3)C1)C2	0.239 (inactive)	0.692	-1.48	-2.19 (inactive)	-0.114 (inactive)	-0.147 (inactive)
NC(=O)[C@H]1[C@@H]2C(=O)O[C@@H](c3ccccc3)[C@@H](c3ccccc3)N2[C@@H](c2ccc(O)cc2)[C@]12C(=O)Nc1ccc(C#CC3=CCCCC3)cc12	0.875 (inactive)	-0.0283	-0.88	-1.08 (inactive)	-0.165 (inactive)	-0.348 (inactive)
CCOC(=O)C=Cc1cc(F)ccc1O	0.198 (inactive)	0.487	-1.65	-0.42 (inactive)	0.631 (inactive)	-1.13 (inactive)
C=CCC(OC(C)=O)[C@@H]1[C@@H](N(Cc2ccc(-c3ccccc3)cc2)C(=O)c2ccc(C)cc2)c2cc(OCCCO)ccc2N1C(=O)Cc1ccc2ccccc2c1 (stereo not given in full)	0.254 (inactive)	0.0529	-0.481	-1.28 (inactive)	-0.816 (inactive)	-0.488 (inactive)
C=CC[C@H](OC(=O)Nc1ccc(SC)cc1)c1ccc(OCCO)cc1	1.07 (inactive)	-0.141	0.749	-6.15 (inactive)	0.108 (inactive)	1.03 (inactive)
C=CCNC(=O)[C@H]1[C@@H]2C(=O)O[C@@H](c3ccccc3)[C@@H](c3ccccc3)N2[C@@H](c2ccc(O)cc2)[C@]12C(=O)N(C(=O)OCCOC)c1ccc(C#CCC(C(=O)OC)C(=O)OC)cc12	2.8 (inactive)	0.761	-2.07	-0.414 (inactive)	-0.0546 (inactive)	-0.0093 (inactive)
O=C1C2C=CC(C(O)c3ccc(I)cc3)N(Nc3ccccc3)C2C(=O)N1c1ccccc1 (stereo not given)	0.393 (inactive)	0.702	0.83	-2.67 (inactive)	-0.007 (inactive)	-1.05 (inactive)
